# NPR1 antag – blocks ANP-stimulated signaling of human Npr1 receptor. HEK293 hNpr1 GloSensor cGMP, ANP-stimulated luminescence. actives 1.6% (n = 76,000). AID 1347048. Potency, µM (top dose mostly 46.3 µM), for inactives: at the top dose activity change, negative = inhibition, usual class: inhibitors; calls by dose curve; also: nearly all actives have a fitted effect of over 60% in size
#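 HEK293 cells stably expressing human Npr1 and cGMP GloSensor pGS-40F, loaded 2 h with 2% GloSensor reagent, given compound 30 min at room temperature. Luminescence read before and 20 min after 0.1 nM hNppA.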
# HEK293 tox – HEK 293 cell cytotoxicity | AID 1345083 | Potency, µM (doses to about 115 µM), for inactives: at the highest dose activity change, negative = cytotoxicity, hits mostly inhibitors | HEK 293 viability, ATP luminescence (CellTiter-Glo), 48-72 h | actives 6.6% (n = 94,000); also: nearly all actives have a fitted effect of over 60% in size
#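 Read-out: CellTiter-Glo ATP luminescence. Cells: HEK 293, 250 cells/well. Exposure: 48 or 72 hr, 37 degree Celsius.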
# 3T3 cytotox – kills NIH 3T3 cells. Potency, µM (titrated, usually from 96.7 µM), without a hit: top-dose activity change, negative = cytotoxicity, hits mostly inhibitors. actives 4.3% (n = 94,000). AID 1345082. NIH 3T3 viability, CellTiter-Glo ATP luminescence, 48-72 h; also: nearly all actives have a fitted effect of over 55% in size
#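 Mouse fibroblast NIH 3T3 cells, 400 per well, received compound via pintool and were incubated for 48 or 72 hr prior to CellTiter-Glo ATP luminescence measurement.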
# Luciferase inh – blocks purified firefly luciferase enzyme activity. purified P. pyralis luciferase, luminescence, biochemical. Potency, µM (top dose mostly 115 µM), hits mostly inhibitors. actives 2.5% (n = 76,000); also: nearly all actives have a fitted effect of over 65% in size
# Target sequence (P08659 whole entry, looked up): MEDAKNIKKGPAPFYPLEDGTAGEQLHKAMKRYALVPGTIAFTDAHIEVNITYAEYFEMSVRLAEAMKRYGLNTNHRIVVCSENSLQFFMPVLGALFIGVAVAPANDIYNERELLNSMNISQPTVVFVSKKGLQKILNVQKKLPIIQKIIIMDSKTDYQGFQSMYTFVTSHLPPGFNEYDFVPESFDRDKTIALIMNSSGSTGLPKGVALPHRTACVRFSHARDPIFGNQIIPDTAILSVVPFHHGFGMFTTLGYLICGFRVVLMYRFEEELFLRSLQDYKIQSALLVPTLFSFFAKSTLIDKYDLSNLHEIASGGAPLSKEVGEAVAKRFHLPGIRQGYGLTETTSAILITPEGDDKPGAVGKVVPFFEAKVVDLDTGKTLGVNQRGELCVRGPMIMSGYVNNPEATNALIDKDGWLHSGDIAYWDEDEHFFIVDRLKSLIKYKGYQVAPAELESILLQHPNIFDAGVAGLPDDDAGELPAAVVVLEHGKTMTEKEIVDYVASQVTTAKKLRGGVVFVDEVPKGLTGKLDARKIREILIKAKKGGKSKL
#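 Cell-free enzyme assay, 10nM P. pyralis luciferase, luciferin and ATP each at 10uM. Inhibition profiled over a 6-point titration, read as luminescence.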
# * hit, by the source's call; i = inactive; ? = inconclusive; nt = no result shown; [ ] = remark or other dose. Compounds with a hit are over-represented: about 11% of the library has one in this group of screens. Unless noted, calls follow the shape of the dose curve; as a rule, active = well fitted curve in the direction sought with a large enough effect; inconclusive = small, poorly fitted or top-dose-only effect, or another doubt; inactive = no such curve, though single readings can be large; an effect the other way counts as inactive or inconclusive. % is scaled to controls: 0 for no effect and ±100 for the full control effect; potency is read from the fitted curve at half-maximal effect.
SMILES,NPR1 antag,HEK293 tox,3T3 cytotox,Luciferase inh
COc1ccc(-c2ccc(C(=O)N3CCN([S+](=O)([O-])c4c(C)noc4C)CC3)cc2)nn1,nt,-26%,-30%,nt
Cc1nn2c(c1-c1ccccc1N1CCCC1)N(C(=O)c1ccc(F)cc1)CCC2,-16%[70.6 µM],71µM*,?,i
Cn1nccc1C(=O)N1CCC2(CC1)OC(=O)N(Cc1ccccc1)C2(C)c1ccccc1 (stereo not drawn),3%,3%,?,i
O=C(CCC1CCN(c2cc(NC3CC3)ncn2)CC1)Nc1ccccc1,?,?,-24%,?
O=C(c1ccc2cc[nH]c2c1)N1CCC(N2C(=O)C(OCC3CC3)C23CCOCC3)CC1 (stereo not drawn),8%,?,-15%,i
Cc1ccc(C2Cn3nnc(C(=O)N4CCC(C(=O)Nc5cccc(Cl)c5)CC4)c3CO2)cc1 (stereo not drawn),-15%,40µM*,?,28µM*
O=C(O)CN1CCCc2nc(-c3ccccc3)ncc2C1=O,5%,i,i,i
CNC(C)c1ccc(OC(F)(F)F)cc1 (stereo not drawn),nt,i,i,nt
COCCNC(=O)[C@H]1C[C@H](Oc2cccnc2)CN1C(=O)NC(C)C,0%,-8%,4%,i
Cc1nc(C)c(C(=O)N2CCC[C@H](n3c(=O)n(Cc4ccccc4)c4cccnc43)C2)s1,-8%,40µM*,-14%,i
CC(C)NC(=O)N[C@H]1C[C@@H](Cc2cc(CN(C)c3ccccc3)on2)C1(C)C,-24%[70.6 µM],?,?,i
CC1(c2noc(-c3ccccn3)n2)CCN(C(=O)CCCc2nc3ccccc3s2)CC1,?,40µM*,?,i
O=C(NCc1cccc(Cl)c1)[C@@H]1CCCN1c1nccc(Nc2ccccc2Cl)n1,nt,35µM*,?,nt
Cc1ccccc1-c1nc(-c2c(C)noc2C)cc2cc(CN(C)C)oc12,4%[70.6 µM],?,28µM*,i
COc1ccccc1C(=O)NC1CCCN(c2cc(-c3ccc(F)cc3)[nH]n2)C1 (stereo not drawn),-18%,?,?,?
COc1cc(CNC(=O)c2cc(-c3ccc(Cl)cc3Cl)nc3c2cnn3C)cc(OC)c1,nt,45µM*,?,nt
O=C(C[C@@H]1CCNC[C@@H]1Cc1cc(CSc2ccccc2)on1)N1CCN(c2ccccc2)CC1,-19%,?,25µM*,i
CC(C)(C)C(=O)N1CCC(c2nn(-c3ccccc3)c(=O)[nH]2)CC1,0%[70.6 µM],?,-10%[138 µM],50µM*
Cc1cc(C)cc(-c2ccc(CN)cc2)c1,nt,28µM*,?,nt
CN1CC(=O)N(C2CCNCC2)Cc2c(NCC3CCCCCC3)ncnc21,nt,-29%,?,nt
COC1CN(c2cccc(F)c2)C12CCN(C(=O)C1CCCCC1)CC2 (stereo not drawn),-2%,28µM*,-22%,i
CC(C)CC(=O)NC1CCCc2c1[nH]c1ccc(Cl)cc21 (stereo not drawn),-13%,?,20µM*,i
O=C(CCn1cnnn1)N1CCCC(CCc2cccc(C(F)(F)F)c2)C1 (stereo not drawn),-13%,18µM*,?,i
Cc1cnc(-c2ccncc2)n1CCC1CCN(C(=O)C(C)Oc2ccccc2)CC1 (stereo not drawn),nt,45µM*,?,nt
COc1cccc(-c2cc3c(=O)n(CCNC(=O)c4ccccc4F)ccn3n2)c1,-8%,?,-28%,?
SMILES,NPR1 antag,HEK293 tox,3T3 cytotox,Luciferase inh
CN(Cc1cccc(C(F)(F)F)c1)C(=O)c1ccccc1Cl,-4%[70.6 µM],56µM*,89µM*,i
Cc1cccc(-c2cccc(CN3CCC(NC(=O)c4ccncc4)CC3)c2)c1,nt,32µM*,32µM*,nt
Cn1ncc2c(C(=O)Nc3cccc(C(F)(F)F)c3)cc(-c3ccccc3C(F)(F)F)nc21,nt,22µM*,28µM*,nt
O=C(C1CC1)N1CCC(C(=O)N2CCC(N3Cc4ccccc4C3=O)CC2)CC1,nt,-10%,-15%,nt
COc1ccc(-c2cc(N3CCC(NC(=O)Cc4ccccc4C)CC3)n[nH]2)cc1,-14%,?,?,i
Cn1c(C(=O)NCC2CC2)nc2nc(-c3ccccc3)c(Cl)cc21,nt,-6%[172 µM],?,i
COCCN1CCC2(C1)CN(C)c1ccc(C(=O)NCc3ccccc3)cc12 (stereo not drawn),3%[70.6 µM],?,?,20µM*
COc1cccc(C(=O)N2CCN(c3cc(C(F)(F)F)nc(C)n3)CC2)c1,-1%,?,-17%,i
O=C(NCc1ccccc1)c1ccc2nnc(-c3ccoc3)n2c1,nt,-8%[172 µM],?,nt
O=C(Cc1ccc(C(F)(F)F)cc1)NC1CCN(Cc2ccc(-c3ccsc3)cc2)C1 (stereo not drawn),nt,35µM*,?,nt
O=C(NCc1ccccc1)c1ccc(N2CC3CC(C2)[C@H]2CCCC(=O)N2C3)nc1 (stereo partly drawn),2%,-10%,?,i
CCCNC(=O)N1CCC(Cc2ccc(CCNC(C)=O)cc2)CC1,nt,45µM*,?,nt
Cc1cccc(-c2cccc(CN3CCC(NC(=O)Cc4ccccn4)CC3)c2)c1,nt,?,45µM*,nt
COc1ccc(C(=O)N2CCOCC3(CN(Cc4cccc(C#N)c4)C3)C2)cc1OC,7%[70.6 µM],?,79µM*,i
COc1ccccc1-c1ccc2c(C(=O)NCc3cccc(Cl)c3)nn(C)c2n1,nt,?,-15%,nt
Cc1cc(C(=O)NCc2c[nH]c3ncccc23)ccc1Cl,4%[70.6 µM],?,?,i
COC1CCCN(c2cc(-c3ccsc3)nc3c(C)noc23)C1 (stereo not drawn),-1%[70.6 µM],?,?,i
C=CCOc1c(OC)ccc2c1CN(C1CCCC1)C(=O)CCN2CC(O)COc1ccccc1 (stereo not drawn),nt,?,40µM*,nt
CCn1c2ccccc2c2cc(C(=O)N3C[C@@H](Oc4ccccc4)C[C@@H]3C(=O)NC)ccc21,-14%,35µM*,?,?
CC(C)(C)OCC(O)CN1CCC(=O)N(Cc2ccccc2)Cc2cc(F)ccc21 (stereo not drawn),nt,45µM*,?,nt
Cn1ncc2c(C(=O)NC3CCC3)cc(-c3cccc(C(F)(F)F)c3)nc21,nt,3%,-4%,nt
O=C(NCCc1ccccc1)C1CCCCN1Cc1ccc(-c2cccs2)cc1 (stereo not drawn),nt,?,45µM*,nt
Cc1cccc(CN2CCNc3cc(Nc4cccnc4)ncc3C2)c1,0%[70.6 µM],?,?,i
Cc1ccc(CC(=O)N2CCCN(S(C)(=O)=O)c3ccccc32)cc1,0%,-22%,18µM*,i
Cc1ccccc1C(=O)N1CCC(CCC(=O)N2CCN(c3ccccn3)CC2)CC1,1%,?,-15%,32µM*
O=C(C1CC1)N1CCCC(C(=O)N2CCC(c3nc4ncccc4[nH]3)C2)C1 (stereo not drawn),nt,4%,-19%,nt
COc1ccc(-c2ccccc2C(=O)N2CCC(NC(=O)c3cccc(Cl)c3)CC2)nn1,nt,-8%,i,nt
